As usually defined, the AC50 is the midpoint of the concentration-response curve, whichever way the signal moves.

Active and inactive are the calls of the source. The calls were made as follows: active = hit-call score of the fitted dose curve at least 0.9, where 1 is the maximum; inactive = score below 0.9.

Chain of CCAAT/enhancer-binding protein beta (Homo sapiens) (P17676 whole entry, looked up): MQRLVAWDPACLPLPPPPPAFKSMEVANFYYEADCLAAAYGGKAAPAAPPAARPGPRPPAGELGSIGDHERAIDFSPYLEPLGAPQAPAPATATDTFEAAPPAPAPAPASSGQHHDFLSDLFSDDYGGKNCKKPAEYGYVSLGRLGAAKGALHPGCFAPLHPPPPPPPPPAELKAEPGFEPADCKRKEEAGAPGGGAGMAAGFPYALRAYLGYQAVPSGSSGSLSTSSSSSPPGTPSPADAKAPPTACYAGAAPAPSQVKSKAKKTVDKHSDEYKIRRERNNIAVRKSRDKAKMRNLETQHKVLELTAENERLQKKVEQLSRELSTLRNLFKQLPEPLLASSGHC

One test has as its target CCAAT/enhancer-binding protein beta (Homo sapiens) (UniProt P17676). The experiment in a line: ATG_C_EBP_CIS: Attagene CIS-FACTORIAL HepG2 Assay for human CCAAT/Enhancer Binding Protein (C/EBP) beta (AID 2282927). The following applies: HepG2 Attagene cis-factorial transcription factor reporter; actives raise or lower the signal. The procedure, abridged: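 Changes in reporter mRNA, rather than exogenous chimeric receptor activity, reflect native C/EBP signalling in transfected HepG2 cells dosed for 24 h; transcripts are detected by RT-PCR and capillary electrophoresis.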
Turning to `CC(=O)C=CC1C(C)=CCC(C)C1(C)C` (stereo unspecified), the outcome was inactive.
The same measure, in the same setting: with `CCCCCCCC[N+](C)(CCCCCCCC)CCCCCCCC` the entry was “inactive”; with `CCCCCC/C=C\CCCCCCCC(=O)O`, “inactive”.
The same measure, in the same setting: as for `CCCCCCCC/C=C\CCCCCCCC(=O)O`, the entry is “inactive”.
In the case of `Oc1ccc(Cl)cc1Cc1cc(Cl)ccc1O`, the outcome was inactive.
Same read-out and setting: as for `COCCCOCCCOC`, the entry is “inactive”; as for `CCCCCCCC(C)=O`, “inactive”; as for `C1=CCCC1`, “inactive”.
On the same count and under the same terms, as for `CCCCCCCCc1ccc(Nc2ccc(CCCCCCCC)cc2)cc1`, the entry is “inactive”; as for `NC(=O)N=NC(N)=O`, “inactive”.

Test system in another test: not listed separately
As to the kind of experiment: ATG_CMV_CIS: Attagene CIS-FACTORIAL HepG2 Assay for human CMV (Internal Marker) (AID 2282928).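 Also: endpoint acts as a background internal control marker rather than a target.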 The following applies: HepG2 CMV promoter reporter, transcription factor profiling; actives raise or lower the signal. The method in brief:
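After transient transfection of HepG2 with reporter transcription units driven by cis-regulatory promoters, cells receive test chemical for 24 h. Labeled reporter amplicons, digested with HpaI, are sized and quantified by capillary electrophoresis against DMSO.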
Take `COCCOCCOCCOCCOC`: the compound was called inactive.
On the same count and under the same terms, as for `N=c1ccn2c(n1)O[C@H]1[C@H](O)[C@@H](CO)O[C@H]12`, the entry is “inactive”; as for `O=C1CCCCCCCCCCC(=O)OCCO1`, “inactive”.
Regarding `CCCCC/C=C\C/C=C\CCCCCCCC(=O)OC`, the compound was called inactive.
Still for that read-out and setting: with `O=C(Oc1ccccc1)c1ccc2ccccc2c1O` the entry was “inactive”; with `O=CC1CC1`, “inactive”.
On to `CCOC(=O)Cc1cccc2ccccc12`, for which the compound was called inactive.
Turning to `COC(=O)c1sccc1S(N)(=O)=O`, the outcome was inactive.
Same read-out and setting: as for `CC1(C)S[C@@H]2[C@H](NC(=O)COc3ccccc3)C(=O)N2[C@H]1C(=O)O`, the entry is “inactive”; as for `[Cl][In]([Cl])[Cl]`, “inactive”.
The same measure, in the same setting: as for `CCCCCCOC(=O)C(C)CC` (stereo unspecified), the entry is “inactive”; as for `CCO[Si](CCCN=C=O)(OCC)OCC`, “inactive”.
On to `CCCCCCCCCCCCCCCCCC#N`, for which the call was inactive.
As to `[Cl][Nd]([Cl])[Cl]`, the compound was classed as inactive.
In the case of `O=Nc1ccc(O)cc1`, the compound was called inactive.
The same measure, in the same setting: with `Cc1ccc(C2OC[C@@H]3OC(c4ccc(C)cc4)O[C@H]([C@H](O)CO)[C@@H]3O2)cc1` (stereo partly specified) the entry was “inactive”.
For `O=C(c1ccc(O)cc1)c1ccc(O)cc1O`, the AC50 was 68.7 µM (active).
Turning to `CCCOC(=O)CCCCC(=O)OCCC`, the compound was classed as inactive.
As for `O=C1C=CC(=O)O1`, the compound was classed as inactive.
On the same count and under the same terms, as for `O=S1(=O)OC(c2ccc(O)cc2)(c2ccc(O)cc2)c2ccccc21`, the entry is “inactive”; as for `O=C(Cl)c1cc(C(=O)Cl)cc(C(=O)Cl)c1`, “inactive”.
Consider `O=C(O)CC(C(=O)O)C(CC(=O)O)C(=O)O` (stereo unspecified), for which the result was inactive.
The same measure, in the same setting: as for `[Cl][Bi]([Cl])([c]1ccccc1)([c]1ccccc1)[c]1ccccc1`, the entry is “inactive”; as for `COC(=O)/C=C\C(=O)O`, “inactive”.
Same read-out and setting: with `CC(=O)c1ccc2c(c1)CCCC2` the entry was “inactive”; with `OCCN(CCO)c1ccccc1`, “inactive”; with `c1ccc2c(c1)ccc1cc3c(ccc4ccccc43)cc12`, “inactive”.
Still for that read-out and setting: as for `NCCCN1CCN(CCCN)CC1`, the entry is “inactive”.
As to `COc1cc(NC(=O)CC(C)=O)c(OC)cc1Cl`, the compound was classed as inactive.
The same measure, in the same setting: with `O=c1[nH]nc(-c2ccc([N+](=O)[O-])o2)o1` the entry was “inactive”; with `CC(=O)C=CC1C(C)=CCC(C)C1(C)C` (stereo unspecified), “inactive”; with `CCCCCCCC[N+](C)(CCCCCCCC)CCCCCCCC`, “inactive”.
Same read-out and setting: as for `CCCCCC/C=C\CCCCCCCC(=O)O`, the entry is “inactive”; as for `CCCCCCCC/C=C\CCCCCCCC(=O)O`, “inactive”; as for `Oc1ccc(Cl)cc1Cc1cc(Cl)ccc1O`, “inactive”.
In the case of `COCCCOCCCOC`, the compound was called inactive.
As for `CCCCCCCC(C)=O`, the result was inactive.
With `C1=CCCC1`, the outcome was inactive.
As for `CCCCCCCCc1ccc(Nc2ccc(CCCCCCCC)cc2)cc1`, the result was inactive.
Turning to `NC(=O)N=NC(N)=O`, the compound was called inactive.

Test system in a further test: not listed separately
The experiment in a line: ATG_DR4_LXR_CIS: Attagene CIS-FACTORIAL HepG2 Assay for human Liver X Receptor (LXR), DR4 submotif (AID 2282929). The following applies: HepG2 Attagene DR4 cis-reporter, mRNA transcription; actives raise or lower the signal. The procedure, abridged: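 Measures endogenous transcription factor activity via a DR4-driven reporter transcript in human HepG2 cells. Compounds incubated 24 h; mRNA quantified by RT-PCR and capillary electrophoresis, analysed as gain or loss of signal versus DMSO.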
`N=c1ccn2c(n1)O[C@H]1[C@H](O)[C@@H](CO)O[C@H]12`: the result was inactive.
As for `O=C1CCCCCCCCCCC(=O)OCCO1`, the compound was called inactive.
As for `O=C(Oc1ccccc1)c1ccc2ccccc2c1O`, the compound was classed as inactive.
For the compound `O=CC1CC1`, the compound was called inactive.
Still for that read-out and setting: as for `CCOC(=O)Cc1cccc2ccccc12`, the entry is “inactive”; as for `COC(=O)c1sccc1S(N)(=O)=O`, “inactive”.
The same measure, in the same setting: with `CC1(C)S[C@@H]2[C@H](NC(=O)COc3ccccc3)C(=O)N2[C@H]1C(=O)O` the entry was “inactive”.
On the same count and under the same terms, with `[Cl][In]([Cl])[Cl]` the entry was “inactive”.
On to `CCCCCCOC(=O)C(C)CC` (stereo unspecified), for which the result was inactive.
On the same count and under the same terms, as for `CCCCCCCCCCCCCCCCCC#N`, the entry is “inactive”; as for `[Cl][Nd]([Cl])[Cl]`, “inactive”; as for `O=Nc1ccc(O)cc1`, “inactive”.
Still for that read-out and setting: as for `Cc1ccc(C2OC[C@@H]3OC(c4ccc(C)cc4)O[C@H]([C@H](O)CO)[C@@H]3O2)cc1` (stereo partly specified), the entry is “inactive”; as for `O=C(c1ccc(O)cc1)c1ccc(O)cc1O`, “inactive”.
`CCCOC(=O)CCCCC(=O)OCCC`: the result was inactive.
Turning to `O=S1(=O)OC(c2ccc(O)cc2)(c2ccc(O)cc2)c2ccccc21`, the result was inactive.
Same read-out and setting: with `O=C(Cl)c1cc(C(=O)Cl)cc(C(=O)Cl)c1` the entry was “inactive”.
In the case of `[Cl][Bi]([Cl])([c]1ccccc1)([c]1ccccc1)[c]1ccccc1`, the AC50 was 3.07 µM (active).
As for `COC(=O)/C=C\C(=O)O`, the outcome was inactive.
Turning to `CC(=O)c1ccc2c(c1)CCCC2`, the compound was classed as inactive.
On to `OCCN(CCO)c1ccccc1`, for which the outcome was inactive.
Turning to `c1ccc2c(c1)ccc1cc3c(ccc4ccccc43)cc12`, the call was inactive.
On the same count and under the same terms, as for `NCCCN1CCN(CCCN)CC1`, the entry is “inactive”; as for `COc1cc(NC(=O)CC(C)=O)c(OC)cc1Cl`, “inactive”; as for `O=c1[nH]nc(-c2ccc([N+](=O)[O-])o2)o1`, “inactive”.
On to `CC(=O)C=CC1C(C)=CCC(C)C1(C)C` (stereo unspecified), for which the outcome was inactive.
Still for that read-out and setting: with `CCCCCCCC[N+](C)(CCCCCCCC)CCCCCCCC` the entry was “inactive”.
Consider `CCCCCC/C=C\CCCCCCCC(=O)O`, for which the AC50 is 27.3 µM (active).
The same measure, in the same setting: as for `CCCCCCCC/C=C\CCCCCCCC(=O)O`, the figure is 48.7 µM (active).
With `C1=CCCC1`, the result was inactive.
For the compound `CCCCCCCCc1ccc(Nc2ccc(CCCCCCCC)cc2)cc1`, the result was inactive.

These data come from PubChem BioAssay (EPA / NIEHS).
